# Pf apPOL inh: Pf-apPOL inhibitors, biochemical, fluorescence; Plasmodium falciparum apicoplast DNA polymerase (apPOL); Recombinant Pf-apPOL, molecular beacon fluorescence, 1.5 h; inhibition, % at 10 µM; 210,000 tested, 0.25% active; AID 1794808, 2022
# mHTT CaM bind: mutant huntingtin-calmodulin interaction inhibitors – biochemical, AlphaScreen, primary screen. P42858. AlphaScreen His-mHTT/GST-CaM binding, luminescence. inhibition, % at 15 µM. 190,000 tested, 3.6% active;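 further: 0% = both proteins with DMSO and 100% = one protein alone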
# Target sequence (P42858 whole entry, looked up, stated change not applied): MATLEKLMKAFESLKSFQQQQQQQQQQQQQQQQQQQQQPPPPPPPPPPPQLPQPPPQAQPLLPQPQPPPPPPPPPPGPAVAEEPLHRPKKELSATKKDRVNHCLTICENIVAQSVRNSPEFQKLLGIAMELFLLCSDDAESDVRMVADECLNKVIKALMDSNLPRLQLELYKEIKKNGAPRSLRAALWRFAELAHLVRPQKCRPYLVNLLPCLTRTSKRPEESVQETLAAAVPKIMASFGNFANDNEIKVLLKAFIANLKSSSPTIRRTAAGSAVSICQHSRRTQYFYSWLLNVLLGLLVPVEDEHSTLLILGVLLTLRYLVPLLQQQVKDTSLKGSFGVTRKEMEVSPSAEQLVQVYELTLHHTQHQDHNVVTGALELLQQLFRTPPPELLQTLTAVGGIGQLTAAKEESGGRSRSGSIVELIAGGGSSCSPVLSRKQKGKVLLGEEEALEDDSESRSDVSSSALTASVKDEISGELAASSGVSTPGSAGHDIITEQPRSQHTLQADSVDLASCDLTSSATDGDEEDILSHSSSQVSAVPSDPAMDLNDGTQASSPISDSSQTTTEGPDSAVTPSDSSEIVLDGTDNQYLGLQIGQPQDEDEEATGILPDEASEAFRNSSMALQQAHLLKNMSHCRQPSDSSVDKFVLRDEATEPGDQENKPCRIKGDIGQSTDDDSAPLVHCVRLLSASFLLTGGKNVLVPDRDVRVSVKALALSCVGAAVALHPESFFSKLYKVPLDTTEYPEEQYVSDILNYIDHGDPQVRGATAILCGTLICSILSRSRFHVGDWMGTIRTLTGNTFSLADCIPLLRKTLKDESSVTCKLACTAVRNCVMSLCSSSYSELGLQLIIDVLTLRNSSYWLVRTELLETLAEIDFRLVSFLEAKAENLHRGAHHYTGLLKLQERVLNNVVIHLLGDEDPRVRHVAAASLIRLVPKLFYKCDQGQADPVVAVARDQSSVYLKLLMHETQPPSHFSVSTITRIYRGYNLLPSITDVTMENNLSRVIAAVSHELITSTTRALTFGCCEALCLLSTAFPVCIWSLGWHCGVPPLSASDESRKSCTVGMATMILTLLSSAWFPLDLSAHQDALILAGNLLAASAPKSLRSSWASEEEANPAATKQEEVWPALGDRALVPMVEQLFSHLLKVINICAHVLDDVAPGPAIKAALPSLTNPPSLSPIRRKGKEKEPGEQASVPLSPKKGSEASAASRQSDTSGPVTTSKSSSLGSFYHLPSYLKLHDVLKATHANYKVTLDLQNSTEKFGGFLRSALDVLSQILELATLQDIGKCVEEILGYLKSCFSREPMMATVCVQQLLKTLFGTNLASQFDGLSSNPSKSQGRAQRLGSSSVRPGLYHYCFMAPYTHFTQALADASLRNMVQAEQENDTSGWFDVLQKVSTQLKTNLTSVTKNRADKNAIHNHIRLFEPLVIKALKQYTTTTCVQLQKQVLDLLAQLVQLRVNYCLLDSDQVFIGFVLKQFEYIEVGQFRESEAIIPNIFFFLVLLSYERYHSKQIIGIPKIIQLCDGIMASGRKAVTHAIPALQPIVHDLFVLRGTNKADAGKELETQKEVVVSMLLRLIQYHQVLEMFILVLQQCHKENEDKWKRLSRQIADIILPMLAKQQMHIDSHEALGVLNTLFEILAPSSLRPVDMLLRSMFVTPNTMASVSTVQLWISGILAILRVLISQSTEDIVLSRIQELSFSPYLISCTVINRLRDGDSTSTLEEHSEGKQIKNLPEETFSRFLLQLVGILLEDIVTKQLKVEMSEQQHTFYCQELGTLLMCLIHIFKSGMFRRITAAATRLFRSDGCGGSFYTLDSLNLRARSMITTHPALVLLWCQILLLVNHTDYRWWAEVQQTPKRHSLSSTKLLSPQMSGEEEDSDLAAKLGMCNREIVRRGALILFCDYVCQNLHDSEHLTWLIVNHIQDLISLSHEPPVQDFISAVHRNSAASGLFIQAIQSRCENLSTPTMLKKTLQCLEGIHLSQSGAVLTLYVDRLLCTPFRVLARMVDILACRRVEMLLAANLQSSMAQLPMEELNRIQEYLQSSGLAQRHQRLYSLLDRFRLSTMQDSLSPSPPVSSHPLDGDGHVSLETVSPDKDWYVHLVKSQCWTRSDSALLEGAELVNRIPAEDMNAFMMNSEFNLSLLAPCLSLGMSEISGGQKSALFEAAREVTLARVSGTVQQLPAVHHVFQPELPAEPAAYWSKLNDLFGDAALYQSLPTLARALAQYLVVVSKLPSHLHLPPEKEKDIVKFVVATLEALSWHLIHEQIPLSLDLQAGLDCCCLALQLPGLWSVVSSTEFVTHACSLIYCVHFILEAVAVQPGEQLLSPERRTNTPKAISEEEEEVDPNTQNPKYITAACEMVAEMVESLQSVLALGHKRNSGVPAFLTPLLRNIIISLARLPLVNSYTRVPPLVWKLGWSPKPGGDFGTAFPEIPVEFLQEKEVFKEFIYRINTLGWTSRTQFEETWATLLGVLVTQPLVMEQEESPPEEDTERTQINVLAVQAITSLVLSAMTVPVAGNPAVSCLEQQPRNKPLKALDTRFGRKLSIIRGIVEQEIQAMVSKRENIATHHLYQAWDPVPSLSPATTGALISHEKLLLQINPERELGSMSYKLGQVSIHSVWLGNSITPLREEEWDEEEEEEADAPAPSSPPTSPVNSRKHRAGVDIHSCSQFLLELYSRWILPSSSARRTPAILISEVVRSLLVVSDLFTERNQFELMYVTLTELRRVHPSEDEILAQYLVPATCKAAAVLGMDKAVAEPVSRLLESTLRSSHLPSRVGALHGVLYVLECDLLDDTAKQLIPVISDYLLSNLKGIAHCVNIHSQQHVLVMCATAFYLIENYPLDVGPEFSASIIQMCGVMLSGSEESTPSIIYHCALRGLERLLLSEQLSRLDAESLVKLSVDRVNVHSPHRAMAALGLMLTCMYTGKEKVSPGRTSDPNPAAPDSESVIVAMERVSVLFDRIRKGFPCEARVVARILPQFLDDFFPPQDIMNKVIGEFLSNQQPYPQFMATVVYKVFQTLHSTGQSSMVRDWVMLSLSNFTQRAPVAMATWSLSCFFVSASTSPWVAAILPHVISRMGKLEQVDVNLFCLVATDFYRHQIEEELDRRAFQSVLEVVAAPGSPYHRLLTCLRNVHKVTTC
# * hit, by the source's call; i = inactive; x = no result shown; ! = not active in a repeat. Shown are actives, neighbours in structure and some others; about 3.6% of the full set was active somewhere. No stated cut-off is given here; in the data, active means inhibition above about 50%; inactive means the rest.
SMILES,Pf apPOL inh,mHTT CaM bind
O=C(c1ccc(OCC2CCCN(C(=O)c3ccncc3)C2)cc1)N1CCCCC1 (stereo unspecified),21.0,5.4
Cc1ccn2c(NC(=O)CC(C)C)c(-c3ccccc3C)nc2c1,0.2,2.7
COc1ccccc1NC(=O)CN1CCC2(CC1)N=C(c1ccc(Cl)cc1)C(=O)N2,0.4,-7.6
O=S(=O)(NC1CCN(Cc2ccccc2)CC1)c1ccc2nc(-c3ccccc3)[nH]c2c1,-12.4,87.0*
CCC(C)NC(=O)CSc1nc2n[nH]c(C)c2c(=N)n1-c1ccc(C)cc1 (stereo unspecified),2.1,54.0*
CCN(CC)Cc1c(O)ccc2c1OC(=Cc1cccc(Cl)c1)C2=O,-2.2,53.3*
COc1ccc(C)cc1N1C(=O)NC2CC1(C)Oc1ccc(Cl)cc12 (stereo unspecified),-0.4,25.0
N#CC1=C(N)C(C#N)(C#N)C(c2cccs2)C2CC(c3ccccc3)CC=C12 (stereo unspecified),-4.3,96.0*
CCNC(=O)Nc1cccc(N2CCCN(Cc3cc(F)ccc3F)C2=O)c1,-3.3,9.3
NS(=O)(=O)c1ccc(N2CCOCC2)c([N+](=O)[O-])c1,-12.4,x
O=C(c1ccc(OCC2CCCN(C(=O)c3c(F)cccc3Cl)C2)cc1)N1CCCC1 (stereo unspecified),24.8,14.8
O=C(C1CN(S(=O)(=O)c2cccs2)CC12CCOCC2)N1CCCCC1 (stereo unspecified),1.3,-0.6
O=C1CCCC2=C1C(c1ccc3c(c1)OCO3)C1C(=O)c3ccccc3C1=N2 (stereo unspecified),-4.9,55.0*
O=C(Cc1cccc(F)c1)N1CCCC1c1ccc(F)cc1 (stereo unspecified),-1.4,-4.3
O=C(NCC1CCCO1)c1ccccc1Br (stereo unspecified),1.3,0.3
Cn1ccc2c(N3CCCCCC3)cc3c(c21)C1CCC3O1 (stereo unspecified),0.0,66.2*
NC(=O)C1(N2CCCCC2)CCN(C(=O)CN2CCNCC2)CC1,x,-6.5
O=C(Nc1ccc2oc(-c3ccccc3Cl)nc2c1)c1cncc(Br)c1,-22.5,-8.0
O=C(CN1CCC2(CC1)N=C(c1ccccc1)C(=O)N2)Nc1ccc(F)c(F)c1,-5.4,1.4
O=C(NC(NCc1ccccc1)C(Cl)(Cl)Cl)c1cccc([N+](=O)[O-])c1 (stereo unspecified),-0.5,20.0
Cc1cccc(N2CC(C(=O)N3CCCCC3C)CC2=O)c1 (stereo unspecified),1.8,-0.3
Cc1nnc2c(NC(=O)c3ccccn3)cccn12,-15.9,31.3
NC(=O)C1CCN(C(=O)C(Cc2ccccc2)N2C(=O)c3ccccc3C2=O)CC1 (stereo unspecified),-8.3,1.2
CCOc1ccc(NC(=O)c2ccccc2F)c([N+](=O)[O-])c1,2.6,9.5
O=C(c1ccco1)N1CCC(CCOCc2ccccc2F)CC1,-5.4,1.9
SMILES,Pf apPOL inh,mHTT CaM bind
O=C(NCc1ccc(C(F)(F)F)cc1)C1CCN(c2cncnc2N2CCCC2)CC1,4.4,83.3*
COc1ccc(N2CC(C(=O)N(C)C)CC2=O)cc1 (stereo unspecified),-4.0,-0.3
Cc1ccc(-c2nnc(N3CCC(C(=O)N4CCCCCC4)CC3)o2)cc1,0.8,24.6
COc1cccc(CN2CCC(C(=O)N3CCc4ccccc4C3)CC2)c1,3.0,2.3
COc1ccc(CNC(=O)C2CN(S(=O)(=O)c3cccnc3)CC23CCCCC3)cc1 (stereo unspecified),-3.1,3.4
Cc1nnc(NC(=O)CSc2nnc(-c3ccco3)c(-c3ccco3)n2)s1,-1.1,67.0*
CCCCOc1ccc(NC(=O)CSc2cccc3cccnc23)cc1,0.7,8.0
COc1ccc(-c2nnc(Nc3ccc(OC)c(C(N)=O)c3)c3ccccc23)cc1,-5.1,60.0*
CC1=C(C(=O)Nc2ccccc2)C(c2ccc(OCc3ccccc3)cc2)n2nnnc2N1 (stereo unspecified),-4.8,62.0*
COCOCCn1cc(CN2CCS(=O)(=O)N(Cc3ccc(-c4ccc(C)cc4)cc3)C(C)C2=O)nn1 (stereo unspecified),-19.3,-4.0
Cc1cc(C)nc(NS(=O)(=O)c2ccc(NC(=O)C3COc4ccccc4O3)cc2)n1 (stereo unspecified),-7.6,3.5
Brc1ccc2[nH]c3c(c2c1)CCCC3NCc1ccccc1 (stereo unspecified),-1.2,100.3*
CCOC(=O)c1oc2ccccc2c1NC(=O)c1ccccc1[N+](=O)[O-],-7.4,-9.3
Cc1nn(-c2ccc(C(=O)NC3CCCCCC3)cc2)c2c1C(=O)CCC2,-1.5,14.4
O=C(Nc1ccc2ncnc(N3CCCCC3)c2c1)c1cccc(F)c1,-1.2,1.4
COc1ccc2[nH]cc(CCNC(=O)CC3CCN(C(=O)C4CCCCC4)CC3)c2c1,-6.4,9.5
CC(C)C[C@@H](CN=[N+]=[N-])N1CCN(CCc2ccccc2)CCC1=O,-6.5,71.0*
O=S(=O)(Nc1ccc(F)cc1)c1cccn2cnnc12,61.6*,44.9
Cc1cc(-c2nnc(NC(=O)c3ccn(C)n3)o2)c(C)o1,-6.4,67.5*
CCCC(=O)N1CCC(O)(c2ccccc2)C(N2CCCC2)C1 (stereo unspecified),-11.2,5.9
COc1ccccc1CC(=O)N1CCCC1c1ccc(Cl)cc1 (stereo unspecified),-2.4,59.2*
CCC(CO)Nc1ncnc2c1cnn2-c1cccc(C)c1 (stereo unspecified),-1.2,12.0
O=[N+]([O-])c1ccc2c(c1)OC1(CCCC1)O2,-0.7,-3.1
COc1ccc(OC)c(NC(=O)C2CC(=O)N(CCc3c[nH]c4ccc(Cl)cc34)C2)c1 (stereo unspecified),1.0,80.9*
O=C(Nc1nnc(C2CC(=O)N(c3ccc(F)cc3)C2)o1)c1cccc(F)c1 (stereo unspecified),-0.4,4.7
SMILES,Pf apPOL inh,mHTT CaM bind
CC1CCCCC1NC(=O)CCc1cn(C)c2ccccc12 (stereo unspecified),-26.9,-2.0
O=[N+]([O-])c1cc(CN2CCOCC2)c2cccnc2c1O,-60.3,100.0*
COc1ccccc1-c1n[nH]c(C2CC2)c1NC(=O)C(C)C,-1.3,0.1
Nc1cc2c(cc1[N+](=O)[O-])OCO2,5.6,9.0
O=C1OCCN1C(=O)[C@H]1[C@H](c2ccc(F)cc2)C(c2ccccc2)=NN1c1ccccc1,0.9,-32.9
Cc1ccc(C(=O)N2CCC(CCNC(=O)c3c(F)cccc3F)CC2)cc1,7.0,1.8
O=C(c1cccc(OCC2CCCN(C(=O)c3cccc(Cl)c3)C2)c1)N1CCCC1 (stereo unspecified),-5.3,7.3
Cc1ccc(CC(=O)N2CCc3c(c(C(=O)NCc4ccc(F)cc4)nn3C)C2)cc1,-9.4,69.4*
Nc1ccc(Oc2ccc(N)c(N)c2)cc1,-9.5,87.6*
CC(=O)Oc1ccc2c(=O)c(Oc3ccccc3Br)c(C(F)(F)F)oc2c1,-0.3,52.1*
Cc1ccccc1NS(=O)(=O)c1ccc(-c2ccccc2)cc1,-13.6,80.3*
CC[C@H]1C(c2ccccc2)=NN(c2ccccc2)[C@@H]1CO,-6.4,11.9
Cc1sc2ccn(Cc3ccc(F)cc3)c(=O)c2c1C(=O)N1CCCCCC1,2.9,63.6*
Cn1nc(C(=O)NCc2ccc(F)cc2)c2c1CCN(C(=O)c1ccccc1F)C2,-13.0,82.0*
COc1cccc2c1OC(C)(C)N1N=C(c3ccco3)CC21 (stereo unspecified),-23.4,55.0*
Cc1ccc(C2CC(c3cccs3)=NN2C(=O)CN(C)C(=O)C(C)C)cc1 (stereo unspecified),-0.3,26.5
COc1cc(/C=C2\NC(=O)NC2=O)ccc1OCc1ccccc1F,-1.8,-2.0
O=C(O)C=Cc1ccc(-c2ccccc2)cc1,-10.2,-0.2
O=C(Nc1nnc(Br)s1)c1ccco1,0.9,-4.0

# Source: PubChem BioAssay (University of Kansas High Throughput Screening Laboratory)
